Data published in PubChem BioAssay (NCI).
About 83,000 compounds went through this panel and 20% of them were active in at least one assay; those are over-represented in the sample as a whole.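 48-hour exposure, single concentration, 96-well plates; percent growth endpoint where 0 means no net growth. Active: below 10.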 Activity calls are given as the source filed them.

These compounds were tested on MDA-MB-231 breast (assay: NCI-60 one-dose screen, 48 h (100 = growth as untreated, 0 = no growth, -100 = all killed)). Conditions: 10 µM.

Row | SMILES | growth
1 | Clc1ccc(Nc2ccnc(NCCCNc3ccnc4cc(Cl)ccc34)n2)cc1 | -86% (active)
2 | Oc1[nH]c2cc(Cl)ccc2c1/C=c1/ccc2c(c1)N=C(c1cc(F)cc(F)c1)N=2 | 66.7% (inactive)
3 | CSc1nn(-c2ccccc2)c2ncnc(Oc3ccccc3)c12 | 98.3% (inactive)
4 | Cc1cc2c(C)c3cc(C)c(N)cc3nc2cc1N | 20.3% (inactive)
5 | CCOC(=O)C1(CC(C)C)CCOC1=O (centres undefined) | 109% (inactive)
6 | COc1ccc(Nc2cc(C)nc(NCCCNc3ccnc4cc(Cl)ccc34)n2)cc1 | -67.7% (active)
7 | CCCCCCCCCCCCCCCC(=O)OC1[C@@H](OC(=O)CCCCCCCCCCCCCCC)[C@@H](C(=O)N[C@@H](CCCCN)C(=O)OC)O[C@H]1n1cnc2c(=O)[nH]c(NC(=O)C(C)C)nc21 (some centres undefined) | 118% (inactive)
8 | COc1cc(Nc2ccnc(NCCNc3ccnc4cc(Cl)ccc34)n2)cc(OC)c1 | 27.1% (inactive)
9 | Cc1cc(Nc2ccc(Cl)cc2)nc(NCCCNc2ccnc3cc(Cl)ccc23)n1 | -88.2% (active)
10 | COc1cc2cc3c(nc2cc1OC)CCN3Cc1ccc(NC(=O)Nc2cc(C(F)(F)F)cc(C(F)(F)F)c2)cc1 | 57.4% (inactive)
11 | CC(C)=CCc1cc(O)cc2c1OC(C=C(C)C)C1=C2C(=O)C2=C(NCCS2(=O)=O)C1=O (centres undefined) | -8.67% (active)
12 | CC(C)=CCc1cc(O)cc2c1OC(C=C(C)C)C1=C2C(=O)C2=C(C1=O)S(=O)(=O)CCN2 (centres undefined) | 17.5% (inactive)
13 | COc1ccc(Nc2ccnc(NCCNc3ccnc4cc(Cl)ccc34)n2)cc1 | 37.3% (inactive)
14 | Cc1cc(Cl)nc(N(CCCNc2ccnc3cc(Cl)ccc23)Cc2cccs2)n1 | 17.2% (inactive)
15 | COc1cc(Cl)cc(-c2nn(-c3cccc(NC(=O)Nc4cc(C(F)(F)F)cc(C(F)(F)F)c4)c3)cc2-c2ccncc2)c1 | -75% (active)
16 | CN(C)CCNC(=O)c1cccn2c(=O)c3cc4ccccc4cc3nc12 | 22% (inactive)
17 | CC12O[C@H](C[C@@H](O)[C@H]1O)n1c3ccccc3c3c4c(c5c6ccccc6n2c5c31)C(=O)N(CCCN)C4=O | 41.1% (inactive)
18 | CCCCCCCC(C)NCCO (centres undefined) | 123% (inactive)
19 | Cc1cc(N(CCCNc2ccnc3cc(Cl)ccc23)Cc2ccc3c(c2)OCO3)nc(N2CCOCC2)n1 | 14.4% (inactive)
20 | COc1cc(-c2nnc(-c3c(-c4ccc(F)cc4)nc4ccccn34)o2)cc(OC)c1OC | 64.6% (inactive)

Row | SMILES | growth
21 | COc1ccc2c(c1)/C(=C\c1c[nH]c3ccc(OC)cc13)C(=O)N2 | 42.3% (inactive)
22 | NC(=O)CC1(c2ccccc2)CCCCC1 | 105% (inactive)
23 | COc1ccc(-c2nc3sccn3c2-c2nc3c([nH]2)C(=O)c2ccccc2C3=O)cc1 | 96.1% (inactive)
24 | Fc1ccc(-c2nnc(-c3c(-c4ccc(F)cc4)nc4ccccn34)o2)cc1 | 78.9% (inactive)
25 | CCN1CCCC1CNC(=O)c1ncc(-c2ccc(C(F)(F)F)cc2)c(NC2CCCCCC2)n1 (centres undefined) | 67.3% (inactive)
26 | Cc1ccc(Nc2cc(C)nc(NCCCNc3ccnc4cc(Cl)ccc34)n2)cc1 | -92.4% (active)
27 | Cn1c([N+](=O)[O-])cnc1/C=C1\Oc2ccccc2C1=O | -31.7% (active)
28 | CC12O[C@H](C[C@@H](OC(=O)c3ccccc3)[C@H]1O)n1c3ccccc3c3c4c(c5c6ccccc6n2c5c31)C(=O)NC4=O | 53.3% (inactive)
29 | COc1ccc(-c2nc3ncccn3c2-c2nnc(-c3ccc(F)cc3)o2)cc1 | 88.9% (inactive)
30 | Nc1ccc2c(c1)C1(CCC2)NC(=O)NC1=O (centres undefined) | 101% (inactive)
31 | COc1cc(OC)cc(-c2cncn2-c2ccc(-c3nc4cc(OC)cc(OC)c4s3)cc2)c1 | 66.5% (inactive)
32 | Clc1ccc2c(NCCCNc3nccc(Nc4ccc(Br)cc4)n3)ccnc2c1 | -90% (active)
33 | O=C(Nc1cccc(Br)c1)c1cc(=O)[nH]c2ccccc12 | 93.6% (inactive)
34 | COc1cc(Nc2ccnc(NCCCNc3ccnc4cc(Cl)ccc34)n2)cc(OC)c1 | -54.6% (active)
35 | CN1CCC(CNc2cc(C3(C(=O)Nc4cc(C(=O)Nc5ccc(Cl)c(C(F)(F)F)c5)ccc4F)CC3)ncn2)CC1 | -32.2% (active)
36 | N#Cc1c(C#N)c(SSc2c(C#N)c(C#N)c(N)n2-c2ccccc2)n(-c2ccccc2)c1N | 100% (inactive)
37 | Clc1ccc(Nc2ccnc(NCCNc3ccnc4cc(Cl)ccc34)n2)cc1 | -20.4% (active)
38 | Cc1cc(N(CCCNc2ccnc3cc(Cl)ccc23)Cc2ccc3c(c2)OCO3)nc(N2CCCCC2)n1 | -47.2% (active)
39 | CCCCN(CCCC)c1cc(C(=O)CCCCCN)c2ccccc2n1 | 78.3% (inactive)
